Measured values taken from PubChem BioAssay AID624173 (National Center for Advancing Translational Sciences (NCATS), 2012).
About 490 (0.12%) of roughly 410,000 compounds were called active. Inconclusive results (about 1%) are left out. This excerpt belongs to a sample that is enriched for actives. Values without a mark were called inactive. The call rests on the fitted dose curve; in most records, active means well fitted inhibition curve with a large enough effect; inconclusive means small, poorly fitted or top-dose-only effect; inactive means flat fitted curve, though single readings scatter.
Further: nearly all actives have a fitted effect of over 50% in size.
On the % scale 0 is the no-effect control and ±100 the full control effect; potency means the concentration at half of the fitted maximal effect.

The compounds below were run against pyruvate kinase (Trypanosoma brucei) (UniProt Q57TT1) (assay: qHTS of Trypanosoma Brucei Inhibitors). Conditions: TbPYK enzyme, Kinase-Glo Plus ATP luminescence, 45 min; series mostly up to 76.8 µM; activity, negative = inhibition: at the top concentration.
Source text: Members of the Trypanosomatidae family of parasitic protozoans cause a spectrum of diseases throughout the tropical and subtropical world. Sleeping sickness, caused by two subspecies of Trypanosoma brucei, is endemic to areas of sub-Saharan Africa, while Chagas' disease, a manifestation of Trypanosoma cruzi infection, is prevalent throughout Central and South America. In addition, many species of Leishmania are responsible for a range of cutaneous and visceral diseases, causing ulcers, destructive lesions and kalaazar, a lethal infection of the viscera. These diseases cause severe public health and economic burdens on populations that are often already caught in a tragic cycle of poverty, poor nutrition and disease. Collectively, parasites of the trypanosomatid family infect 30 million people worldwide (~500 million live in endemic areas), and account for ~130K deaths annually. Existing treatments have developed little in the past 50 years, and suffer from toxicity, poor efficacy and resistance; the goal of this project is to develop lead drugs that will be suitable for entry into pre-clinical trials.
Glycolysis in axenically cultured T. cruzi, representing the intracellular pathogenic stage, is also essential for these parasites. {Engel, 1987} This project aims to discover and optimize selective inhibitors of the glycolytic enzyme pyruvate kinase (PYK) from Trypanosoma brucei, the parasite that causes sleeping sickness. […] Trypanosomatid PYKs show significant differences from their human counterparts including only 47-50% sequence identity and different allosteric and activation properties.{Callens, 1992} To this end, a qHTS was done against the MLSMR to discover inhibitors.
NIH Molecular Libraries Probe Production Network [MLPCN]
NIH Chemical Genomics Center [NCGC]
PI Name: Malcolm Walkinshaw, University of Edinburgh
2 uL of TbPYK/substrate buffer (columns 1-3, 5-48) are dispensed into Greiner white solid bottom 1536-well assay plates; column 4 receives only TEA buffer as 0x TbPYK controls. Compounds are then transferred via Kalypsys pin tool equipped with 1536-pin array (10 nL slotted pins, V&P Scientific, San Diego, CA). Following addition of compound, 2 uL of ADP (130 uM final concentration, all columns) is added to initiate the reaction. The plates are then incubated at room temperature for 45 minutes. Kinase-Glo Plus reagent is added (3 uL) and plates incubated for 10 minutes, before being transferred to a ViewLux high-throughput CCD imager (PerkinElmer) wherein single end-point measurements of luminescence are acquired using a clear filter. All reagents are diluted in an assay buffer consisting of 50 mM TEA (pH 7.2), 100 mM KCl, 10 mM MgCl2, 0.05% BSA and 0.01% Tween-20.
All screening operations will be performed on a fully integrated robotic system (Kalypsys, San Diego, CA) containing one RX-130 and two RX-90 anthropomorphic robotic arms (Staeubli, Duncan, SC). Library plates will be screened starting from the lowest and proceeding to the highest concentration. Vehicle-only plates, with DMSO being pin-transferred to columns 5-48, will be inserted uniformly at the beginning and the end of each library in order to monitor and record any shifts in the background, which can be affected by reagent dispensers or loss in enzyme activity over time. Screening data will be corrected, normalized, and concentration-effect relationships will be derived by using publicly-available curve fitting algorithms developed in-house (http://ncgc.nih.gov/pub/openhts).
In the case of `COc1ccc(-c2oc3cc(OC)ccc3c2C(=O)c2ccc(C#N)cc2)cc1`, the “activity, negative = inhibition” value was 2%. `COc1ccc(-n2c(=O)c(-c3cn(C)c4ccccc34)nc3cnc(OC)nc32)cc1` was tested, and the “activity, negative = inhibition” value was 6.7%. In the case of `CCCCC(=O)OCC(=O)[C@H]1[C@H](C)C[C@@H]2[C@@H]3C[C@@H](F)C4=CC(=O)C=C[C@]4(C)[C@@]3(F)[C@@H](O)C[C@@]21C`, the “activity, negative = inhibition” value was -6.95%. In the case of `O=C(O)CCC(=O)O`, the “activity, negative = inhibition” value was -2.93%. `CCC[C@H]1C(=O)N2C(N(C)C)=Nc3ccc(C)cc3N2C1=O` was tested, and the “activity, negative = inhibition” value was 0.389% [at 33.2 µM]. `O=C(c1ccco1)N1CCC2(CC1)CN(c1ncccn1)C2` was tested, and the “activity, negative = inhibition” value was 6.02%. In the case of `Cc1ccnc(-n2sc3ccccc3c2=O)n1`, the Potency was 20 µM (active). For `O=C(c1ncn2c1c(=O)[nH]c1ccccc12)N1CCc2ccccc2C1`, the “activity, negative = inhibition” value was -0.741%. With `C=CCn1c(C)cc(C2=NNC(=NCC)SC2)c1C` the Potency was 17.8 µM (active). In the case of `CC(=O)O[C@]1(C(C)=O)CC[C@@H]2[C@@H]3C=C(C)C4=CC(=O)CC[C@@]4(C)[C@H]3CC[C@]21C`, the “activity, negative = inhibition” value was 0% [at 33.2 µM]. In the case of `COCCn1c(=O)c(-c2ccc(OC)cc2)nc2cnc(Oc3cccc(Cl)c3)nc21`, the “activity, negative = inhibition” value was 2.75%. `O=C(Nc1cccc(F)c1)N1CCC2(CC1)CCN(S(=O)(=O)c1ccccc1)CC2` was tested, and the “activity, negative = inhibition” value was -4.6%. With `COc1cc2c(cc1OC)[C@@H](Cc1cc(OC)c(OC)c(OC)c1)[N+](C)(CCCOC(=O)CC/C=C/CCC(=O)OCCC[N+]1(C)CCc3cc(OC)c(OC)cc3[C@H]1Cc1cc(OC)c(OC)c(OC)c1)CC2` (stereo partly specified) the “activity, negative = inhibition” value was 2.34%. For `CC1(C)O[C@@H]2C[C@@H]3[C@H]4C[C@@H](F)C5=CC(=O)C=C[C@]5(C)[C@@]4(F)[C@@H](O)C[C@]3(C)[C@]2(C(=O)CO)O1`, the “activity, negative = inhibition” value was -3.24%. With `CCC1(c2ccccc2)C(=O)NC(=O)N(C)C1=O` (stereo unspecified) the “activity, negative = inhibition” value was 5.1%. `CC(C)Cn1c(=O)c2ccccc2n2c(-c3cccc(Cl)c3)nnc12` was tested, and the “activity, negative = inhibition” value was -6.77%. In the case of `CC(=O)Oc1ccc2c3c1OC1C(OC(C)=O)C=CC4[C@@H](C2)N(C)CC[C@]314` (stereo partly specified), the “activity, negative = inhibition” value was -3.56% [at 157 µM]. With `COCCn1c(=O)c(CCc2ccccc2)nc2cnc(N3CCNCC3)nc21` the “activity, negative = inhibition” value was -7.17%. In the case of `COc1cc(C[C@H]2NCCc3cc(O)c(O)cc32)cc(OC)c1OC`, the “activity, negative = inhibition” value was 1.09%. For `CC(=O)NC(=O)c1ccccc1O`, the “activity, negative = inhibition” value was -5.98%. With `O=C(c1cc(C(F)(F)F)cc(C(F)(F)F)c1)N1CCC2(CCCN(c3ccccn3)C2)CC1` the “activity, negative = inhibition” value was 4.85%. `CCC(CCC(C)C1CCC2C3CC=C4CC(O)CC[C@@]4(C)C3CC[C@@]12C)C(C)C` (stereo partly specified) was tested, and the “activity, negative = inhibition” value was 0%. `Oc1ccc(Cl)c2c1CCC2` was tested, and the “activity, negative = inhibition” value was -1.73%. `c1ccc2sc(SNC3CCCCC3)nc2c1` was tested, and the “activity, negative = inhibition” value was -21.1%. For `CCNC[C@H](O)c1cccc(O)c1`, the “activity, negative = inhibition” value was -5.16% [at 33.2 µM]. For `CC(=O)N1CCC2(CC1)CCN(c1ccncc1)CC2`, the “activity, negative = inhibition” value was -7.23%. For `N#Cc1cccc(-c2nc3cnc(N4CCNCC4)nc3n(C3CC3)c2=O)c1`, the “activity, negative = inhibition” value was -13.9%. `O=C(c1ccncc1)N1CCC2(CCN(Cc3cc(C(F)(F)F)cc(C(F)(F)F)c3)CC2)CC1` was tested, and the “activity, negative = inhibition” value was 0%. `CCCCCCCCCc1ccc(OCCOCCOCCOCCOCCOCCOCCOCCOCCO)cc1` was tested, and the “activity, negative = inhibition” value was -7.24%. In the case of `O=C(Nc1cccc(C(F)(F)F)c1)c1cc(Br)cc(Br)c1O`, the “activity, negative = inhibition” value was 3.82%. For `c1ccc(CN2CC[C@@]3(CCCNC3)C2)cc1`, the “activity, negative = inhibition” value was 1.4%. In the case of `C[C@]12CC[C@@H]3c4ccc(O)cc4C[C@@H](CCCCCCCCCS(=O)CCCC(F)(F)C(F)(F)F)C3[C@@H]1CC[C@@H]2O` (stereo partly specified), the “activity, negative = inhibition” value was -5.87%. For `Cc1c(O)cc2c(c1C)O[C@](C)(CCC[C@H](C)CCC[C@H](C)CCCC(C)C)CC2`, the “activity, negative = inhibition” value was -8.92%. With `Cc1ccc(C)c2c1cc(C)c1nnc(SCC(=O)Nc3cccc(C(=O)O)c3)n12` the Potency was 6.31 µM (active). For `O=C(c1ccco1)N1CCC[C@@]2(CCN(Cc3nccs3)C2)C1`, the “activity, negative = inhibition” value was -6.32%. For `O=c1c(-c2ccc(F)c(F)c2)nc2cncnc2n1-c1ccccc1`, the “activity, negative = inhibition” value was -7.65%. `COc1ccc(-c2nc3cnc(OC)nc3n(Cc3ccc(F)cc3)c2=O)cc1` was tested, and the “activity, negative = inhibition” value was -5.21%. With `CCOc1ccc(NC(=O)CC2C(=O)N(c3cccc(OC)c3)C(=O)N2C2CCCCC2)cc1` (stereo unspecified) the “activity, negative = inhibition” value was 3.35%. `Cn1cccc1C(=O)N1CCC2(CC1)CN(c1cccc(-c3ccccc3)c1)C2` was tested, and the “activity, negative = inhibition” value was -3.39%. For `CNC(C)[C@@H](O)c1ccccc1` (stereo partly specified), the “activity, negative = inhibition” value was 2.95%. With `COc1ccnc(C[S@@](=O)[C@@H]2Nc3ccc(OC(F)F)cc3N2)c1OC` the “activity, negative = inhibition” value was -17.7%. With `O=C(c1cnccn1)N1CCC2(CCCN(Cc3ccccc3)C2)CC1` the “activity, negative = inhibition” value was -4.69%. In the case of `CC(C)NC(=O)N1CC[C@@]2(CCCN(C(=O)c3cccn3C)C2)C1`, the “activity, negative = inhibition” value was 6.56%. With `O=C(c1ccncc1)N1CCC2(CCCN(C(c3ccccc3)c3ccccc3)C2)CC1` the “activity, negative = inhibition” value was 0%. In the case of `O=c1c(CCc2ccccc2)nc2cncnc2n1C1CC1`, the “activity, negative = inhibition” value was -7.75%. In the case of `COc1ccc(Oc2ncc3nc(-c4ccc(F)cc4)c(=O)n(C)c3n2)cc1`, the “activity, negative = inhibition” value was -8.28%.
